Test results reported in the supplement of paper PMC7380943.
± gives the standard deviation of the averaged measurements.

Tests used:
[1] = tested on: CLZ3 (HCA2 human fibroblast dual HR-NHEJ reporter); experiment: NHEJ repair efficiency (GFP+ cells) relative to control (log10 fold); higher = more non-homologous end joining; conditions: 5 µM; doxycycline 0.5 ug/mL
[2] = tested on: CLZ3 (HCA2 human fibroblast dual HR-NHEJ reporter); experiment: HR repair efficiency (tdTomato+ cells) relative to control (log10 fold); higher = more homologous recombination; conditions: 5 µM; doxycycline 0.5 ug/mL
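For HR repair efficiency (tdTomato+ cells) relative to control in this document: compound given one day before doxycycline, which switches on I-SceI endonuclease expression to create double-strand breaks within the integrated reporter.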
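For NHEJ repair efficiency (GFP+ cells) relative to control in this document: compound given one day ahead of doxycycline, which switches on I-SceI endonuclease to cut the chromosomally integrated reporter and create DSBs.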

Row | SMILES | NHEJ repair efficiency (log10) [1] | HR repair efficiency (log10) [2]
1 | O=C(/C=C/c1ccc(O)cc1)C1=C(O)C(O)([C@@H]2O[C@H](CO)[C@@H](O)[C@H](O)[C@H]2O)C(O)=C([C@@H]2O[C@H](CO)[C@@H](O)[C@H](O)[C@H]2O)C1=O (some centres undefined) [Hydroxysafflor yellow A] | 0.0258 | 0.0597
2 | CC(C)=CCC[C@](C)(O[C@@H]1O[C@H](CO[C@@H]2O[C@@H](CO)[C@H](O)[C@H]2O)[C@@H](O)[C@H](O)[C@H]1O)[C@H]1CC[C@]2(C)[C@@H]1[C@H](O)C[C@@H]1[C@@]3(C)CC[C@H](O[C@@H]4O[C@H](CO)[C@@H](O)[C@H](O)[C@H]4O[C@@H]4O[C@H](CO)[C@@H](O)[C@H](O)[C@H]4O)C(C)(C)[C@@H]3CC[C@]12C [Ginsenoside Rc] | 0.0541 | 0.0964
3 | OC[C@H]1OC(O)[C@H](O)[C@@H](O)[C@H]1O (stereo partly drawn) [D-Galactose] | 0.00385 | -0.0597
4 | O=C(O)/C=C/c1ccc(O)c(O)c1 [Caffeic acid] | 0.0395 | 0.0424
5 | COc1ccc(/C=C/C(=O)O)cc1O [Isoferulic acid] | 0.104 | -0.0013
6 | C/C=C(/C)C(=O)O[C@@H]1[C@H](OC(C)=O)c2c(ccc3ccc(=O)oc23)OC1(C)C [Praeruptorin A] | -0.00436 | -0.0186
7 | CC(C)=CCc1cc2c(cc1O)O[C@H](c1ccc(O)cc1)CC2=O [Bavachin] | 0.0703 | 0.0642
8 | CC1(C)C=Cc2c(ccc3c2OC[C@@H](c2ccc(O)cc2O)C3)O1 [Glabridin] | -0.0493 | -0.0637
9 | O=C(/C=C/c1ccc(O)c(O)c1)OC1(C(=O)O)C[C@@H](O)C(O)[C@H](O)C1 (some centres undefined) [1-Caffeoylquinic Acid] | -0.0477 | 0.0171
10 | CC1OC(OC2C(OC3CCC4(C)C(CCC5(C)C4CC=C4C6CC(C)(C)CCC6(C(=O)OC6OC(COC7OC(CO)C(O)C(O)C7O)C(O)C(O)C6O)CCC45C)C3(C)CO)OCC(O)C2O)C(O)C(O)C1O (centres undefined) [Dipsacoside B] | -0.0161 ± 0.011 | 0.00385 ± 0.11
11 | CC1(C)CC[C@]2(C(=O)O[C@@H]3O[C@H](CO)[C@@H](O)[C@H](O)[C@H]3O)CC[C@]3(C)C(=CC[C@@H]4[C@@]5(C)CC[C@H](O[C@@H]6O[C@H](C(=O)O)[C@@H](O)[C@H](O)[C@H]6O[C@@H]6O[C@H](CO)[C@@H](O)[C@H](O)[C@H]6O)C(C)(C)[C@@H]5CC[C@]43C)[C@@H]2C1 [Ginsenoside Ro] | 0.13 | 0.3
12 | CC(C)=C1CC[C@@H](C)CC1=O [Pulegone] | 0.114 | -0.0589
13 | COc1ccc(-c2oc3c(CC=C(C)C)c(O[C@@H]4O[C@H](CO)[C@@H](O)[C@H](O)[C@H]4O)cc(O)c3c(=O)c2O[C@@H]2O[C@@H](C)[C@H](O)[C@@H](O)[C@H]2O[C@@H]2OC[C@@H](O)[C@H](O)[C@H]2O)cc1 [Epimedin B] | -0.0634 | -0.0516
14 | COC(=O)C1=CO[C@@H](O[C@@H]2O[C@H](CO)[C@@H](O)[C@H](O)[C@H]2O)[C@@H]2[C@@H](C)[C@@H](O)C[C@H]12 [Loganin] | 0.226 | 0.191
15 | C/C=C1\[C@H]2C=C(C)C[C@]1(N)c1ccc(=O)[nH]c1C2 [Huperzine-A] | 0.0591 | 0.0391
16 | COc1cc([C@@H]2[C@H]3CO[C@@]4(O)C(=O)[C@@H]2C=C([C@H]2Oc5cc(O)cc(O)c5C(=O)[C@@H]2O)[C@@H]34)ccc1O [Silydianin] | -0.0155 ± 0.092 | 0.076 ± 0.0068
17 | O=c1cc(-c2ccc(O)c(O)c2)oc2cc(O)c([C@@H]3O[C@H](CO)[C@@H](O)[C@H](O)[C@H]3O)c(O)c12 [Isoorientin] | -0.0953 | 0.00986
18 | COc1cc2c(cc1OC)[C@@H]1Cc3ccc(OC)c(OC)c3CN1CC2 [Tetrahydropalmatine] | -0.0787 | 0.0375
19 | OC[C@H]1O[C@H](OC[C@H]2O[C@H](O[C@]3(CO)O[C@H](CO)[C@@H](O)[C@@H]3O)[C@H](O)[C@@H](O)[C@@H]2O)[C@H](O)[C@@H](O)[C@H]1O [Raffinose] | -0.133 | -0.00512
20 | C[C@@H]1O[C@@H](O[C@H]2[C@H](O[C@H]3CC[C@@]4(C)[C@@H](CC[C@]5(C)[C@@H]4CC=C4[C@@H]6CC(C)(C)CC[C@]6(C(=O)O[C@@H]6O[C@H](CO[C@@H]7O[C@H](CO)[C@@H](O)[C@H](O)[C@H]7O)[C@@H](O)[C@H](O)[C@H]6O)CC[C@]45C)[C@]3(C)CO)OC[C@H](O)[C@@H]2O)[C@H](O)[C@H](O[C@@H]2O[C@H](CO)[C@@H](O)[C@H](O)[C@H]2O)[C@H]1O [Macranthoidin A] | -0.155 | 0.0324
21 | C[C@H](CCC(=O)O)[C@H]1CC[C@H]2[C@@H]3C[C@H](O)[C@@H]4C[C@H](O)CC[C@]4(C)[C@H]3CC[C@]12C [Hyodesoxycholic acid] | -0.299 | -0.322
22 | CC1(C)CCC2(C(=O)OC3OC(CO)C(O)C(O)C3O)CCC3(C)C(=CCC4C5(C)CCC(OC6OC(C(=O)O)C(OC7OCC(O)C(OC8OC(CO)C(O)C(O)C8O)C7O)C(O)C6O)C(C)(C)C5CCC43C)C2C1 (centres undefined) [Oleanoside A] | -0.111 | 0.164
23 | C[C@@H]1O[C@@H](O[C@H]2C(=O)c3c(O)cc(O)cc3O[C@@H]2c2ccc(O)c(O)c2)[C@H](O)[C@H](O)[C@H]1O [Astilbin] | 0.0148 | 0.109
24 | O=C1C[C@@H](c2ccc(O)cc2)Oc2cc(O)ccc21 [Liquiritigenin] | 0.037 | 0.142

Row | SMILES | NHEJ repair efficiency (log10) [1] | HR repair efficiency (log10) [2]
25 | CC(CC(=O)C[C@@H](C)[C@H]1CC(=O)[C@@]2(C)C3=C(C(=O)C[C@]12C)[C@@]1(C)CCC(=O)C(C)(C)[C@@H]1C[C@@H]3O)C(=O)O (some centres undefined) [Ganoderic Acid D] | 0.113 | -0.241
26 | CCCCC/C=C\C/C=C\CCCCCCCC(=O)O [Linoleic Acid] | 0.0448 | -0.0026
27 | COc1cc2c(cc1O)CC[n+]1cc3c(OC)c(OC)ccc3cc1-2 [Jatrorrhizine] | -0.00725 | 0.0284
28 | CC(=O)O[C@@H]1C[C@@]23C[C@@]24CC[C@H](O[C@@H]2OC[C@@H](O)[C@H](O)[C@H]2O)C(C)(C)[C@@H]4CC=C3[C@]2(C)C[C@@H]3OC4(C[C@@H](C)[C@@H]3[C@@]12C)OC(O)C1(C)OC41 (some centres undefined) [Cimicifugoside] | 0.0323 | 0.0562
29 | COc1ccc(-c2cc(=O)c3c(O)c(OC)c(O)c(OC)c3o2)cc1 [Nevadensin] | -0.111 | 0.0179
30 | CC1(C)O[C@H]2CC(=O)OC[C@]23[C@H]2CC[C@@]4(C)[C@H](c5ccoc5)OC(=O)[C@H]5O[C@]54[C@]2(C)C(=O)C[C@@H]13 [Limonin] | 0.0392 | -0.00925
31 | CC[C@H](C)[C@@H]1NC(=O)[C@@H]2CCCN2C(=O)[C@@H]2CCCN2C(=O)[C@@H]2CCCN2C(=O)[C@H](CC(C)C)NC(=O)CNC(=O)CNC(=O)[C@H](Cc2ccccc2)NC1=O [Heterophyllin B] | 0.0424 | 0.0454
32 | C[C@@H]1O[C@@H](O[C@H]2[C@H](Oc3cc(O)c(C(=O)CCc4ccc(O)cc4)c(O)c3)O[C@H](CO)[C@@H](O)[C@@H]2O)[C@H](O)[C@H](O)[C@H]1O | -0.0363 | -0.0118
33 | NCC(=O)O [Aminoacetic acid] | 0.185 | 0.151
34 | C=C1C(=O)O[C@@H]2/C=C(\C)CC/C=C(\C)CC[C@@H]12 [Costunolide] | -0.04 | 0.07
35 | O=c1c(O)c(-c2ccc(O)c(O)c2)oc2cc(O)cc(O)c12 [Quercetin] | -0.047 | 0.086
36 | CC(=O)OC(C)C(C)C(=O)OCC12C3CC(C)(C)[C@H](O[C@@H]1C[C@]1(C)C3=CCC3C4(C)CCC(O[C@@H]5O[C@H](C(=O)O)[C@@H](O[C@H]6O[C@H](CO)[C@@H](O)[C@H](O)[C@H]6O)[C@H](O)[C@H]5O[C@@H]5OC[C@@H](O)[C@H](O)[C@H]5O)[C@](C)(CO)C4CCC31C)C2O (some centres undefined) [Sodium Aescinate] | 0.101 | 0.0537
37 | COc1cc(C=O)ccc1O [Vanillin] | -0.132 | -0.154
38 | COc1c(O)cc2c(c1O)C(=O)c1c(cc(C)c(O)c1OC)C2=O [Aurantio-obtusin] | 0.137 | 0.0361
39 | NCCCC(=O)O [γ-Aminobutyric Acid] | -0.0944 | 0.0562
40 | CC=C1[C@H](O[C@@H]2O[C@H](CO)[C@@H](O)[C@H](O)[C@H]2O)OC=C(C(=O)OC)[C@H]1CC(=O)OC[C@H]1O[C@@H](OCCc2ccc(O)cc2)[C@H](O)[C@@H](O)[C@@H]1O (stereo in doubt) [Specnuezhenide] | 0.00632 | 0.0832
41 | COc1cc(-c2coc3cc4c(c(OC)c3c2=O)OCO4)cc(OC)c1OC [Irisflorentin] | -0.0524 | 0.0727
42 | C[C@@H]1CC[C@@]2(NC1)O[C@H]1C[C@H]3[C@@H]4CC=C5C[C@@H](O[C@@H]6O[C@H](CO)[C@H](O)[C@H](O[C@@H]7O[C@H](CO)[C@@H](O)[C@H](O)[C@H]7O)[C@H]6O[C@@H]6O[C@@H](C)[C@H](O)[C@@H](O)[C@H]6O)CC[C@]5(C)[C@H]4CC[C@]3(C)[C@H]1[C@@H]2C [Solasonine] | -0.000957 | 0.0163
43 | CC(C)=CCc1c(O)ccc(C(=O)/C=C/c2ccc(O)cc2)c1O [Isobavachalcone] | 0.0115 | 0.0547
44 | COc1ccc(-c2coc3cc(O)ccc3c2=O)cc1 [Formononetin] | -0.06 | 0.128
45 | O=c1c(O[C@@H]2O[C@H](CO)[C@H](O)[C@H](O)[C@H]2O)c(-c2ccc(O)c(O)c2)oc2cc(O)cc(O)c12 [Hyperoside] | 0.0115 | -0.00424
46 | Cn1c(=O)c2c(ncn2C)n(C)c1=O [Caffeine] | 0.103 | 0.0527
47 | O=c1cc(-c2ccc(O)cc2)oc2cc(O)c(O)c(O)c12 [Scutellarein] | -0.103 | -0.025
